According to PubChem BioAssay:
Active and inactive are the calls of the source.

Key:
[1] = binders of probe aFSTL3 on microarray, primary screen, stem cell growth factor project, biochemical, small-molecule microarray, fluorescence 635/667 (AID 1064); conditions: higher = more signal;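 further: measures binding of the biotinylated anti-FSTL3 antibody to printed compounds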
[2] = binders from COS7 lysate, DM2A8 probe, primary screen, torsin A project, cell lysate, small-molecule microarray, fluorescence 635/667 (AID 1065); conditions: higher = more signal, COS7 lysate expressing mutant human TOR1A
[3] = binders of probe aFGF2 on microarray, primary screen, stem cell growth factor project, biochemical, small-molecule microarray, fluorescence 635/667 (AID 1067); conditions: higher = more signal;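 further: measures binding of biotinylated aFGF2 protein to printed compounds on slides; z-score merges feature fluorescence and signal-to-noise across triplicate slides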
[4] = binders of probe aFGF10 on microarray, primary screen, stem cell growth factor project, biochemical, small-molecule microarray, fluorescence 635/667 (AID 1071); conditions: higher = more signal;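 further: score merges 667 nm spot intensity and signal to noise from triplicate slides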
[5] = molecular target: Neurogenic locus notch homolog protein 2 (Homo sapiens) (UniProt Q04721); assay: Notch2 binders on small-molecule microarrays, primary screen, biochemical, small-molecule microarray, 635 nm fluorescence, stem cell growth factors (AID 1073); conditions: Notch2 binding, higher = more signal
[6] = molecular target: Pro-neuregulin-1, membrane-bound isoform (Homo sapiens) (UniProt Q02297); assay: NRG1 binders on small-molecule microarrays, primary screen, psychiatric disease protein project, biochemical, small-molecule microarray, fluorescence 635/667 (AID 1075); conditions: NRG1 binding, 635 nm fluorescence, higher = more signal;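 further: score combines 667 nm spot fluorescence with signal to noise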
[7] = tested on: Neuregulin-1 EGF-like domain; assay: binders of neuregulin-1 EGF-like domain, primary screen, biochemical, small-molecule microarray, 635 nm fluorescence (AID 1081); conditions: small-molecule microarray binding, higher = more signal;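 further: binding of the protein to compounds printed on small-molecule microarray slides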
[8] = FRG1 promoter luciferase signal modulators, primary screen, FRG1 inhibition for FSHD, cell-based, C2C12 myotubes, firefly/Renilla luciferase, luminescence (AID 1084); conditions: higher = more signal, called active from +8 up or from −8 down
[9] = binders of probe aFST on microarray, primary screen, stem cell growth factor project, biochemical, small-molecule microarray, fluorescence 635/667 (AID 1086); conditions: higher = more signal;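 further: score merges 667 nm fluorescence with signal-to-noise of each printed compound spot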
[10] = binders of probe aHhip on microarray, primary screen, stem cell growth factor project, biochemical, small-molecule microarray, fluorescence 635/667 (AID 1087); conditions: higher = more signal;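 further: score merges spot fluorescence at 667nm with spot signal to noise ratio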

Sequence of Pro-neuregulin-1, membrane-bound isoform (Homo sapiens) (Q02297 whole entry, looked up, the tested form may be a part, canonical isoform): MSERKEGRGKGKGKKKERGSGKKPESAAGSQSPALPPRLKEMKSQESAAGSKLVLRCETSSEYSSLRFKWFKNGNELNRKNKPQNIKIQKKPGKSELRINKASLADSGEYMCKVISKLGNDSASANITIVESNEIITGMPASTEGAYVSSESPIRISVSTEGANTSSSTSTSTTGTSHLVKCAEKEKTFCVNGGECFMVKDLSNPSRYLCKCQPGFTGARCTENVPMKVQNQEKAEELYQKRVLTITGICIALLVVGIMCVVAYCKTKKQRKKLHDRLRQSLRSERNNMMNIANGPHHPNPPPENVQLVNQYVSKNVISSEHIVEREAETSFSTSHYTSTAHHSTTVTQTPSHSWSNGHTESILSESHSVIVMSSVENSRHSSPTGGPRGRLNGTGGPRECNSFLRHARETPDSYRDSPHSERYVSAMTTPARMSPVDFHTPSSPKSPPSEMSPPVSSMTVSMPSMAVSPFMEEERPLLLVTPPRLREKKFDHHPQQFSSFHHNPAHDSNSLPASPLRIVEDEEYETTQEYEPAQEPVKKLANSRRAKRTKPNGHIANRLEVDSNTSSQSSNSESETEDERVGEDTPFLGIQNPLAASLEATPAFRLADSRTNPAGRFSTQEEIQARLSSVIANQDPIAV
Sequence of Neurogenic locus notch homolog protein 2 (Homo sapiens) (Q04721 whole entry, looked up, canonical isoform): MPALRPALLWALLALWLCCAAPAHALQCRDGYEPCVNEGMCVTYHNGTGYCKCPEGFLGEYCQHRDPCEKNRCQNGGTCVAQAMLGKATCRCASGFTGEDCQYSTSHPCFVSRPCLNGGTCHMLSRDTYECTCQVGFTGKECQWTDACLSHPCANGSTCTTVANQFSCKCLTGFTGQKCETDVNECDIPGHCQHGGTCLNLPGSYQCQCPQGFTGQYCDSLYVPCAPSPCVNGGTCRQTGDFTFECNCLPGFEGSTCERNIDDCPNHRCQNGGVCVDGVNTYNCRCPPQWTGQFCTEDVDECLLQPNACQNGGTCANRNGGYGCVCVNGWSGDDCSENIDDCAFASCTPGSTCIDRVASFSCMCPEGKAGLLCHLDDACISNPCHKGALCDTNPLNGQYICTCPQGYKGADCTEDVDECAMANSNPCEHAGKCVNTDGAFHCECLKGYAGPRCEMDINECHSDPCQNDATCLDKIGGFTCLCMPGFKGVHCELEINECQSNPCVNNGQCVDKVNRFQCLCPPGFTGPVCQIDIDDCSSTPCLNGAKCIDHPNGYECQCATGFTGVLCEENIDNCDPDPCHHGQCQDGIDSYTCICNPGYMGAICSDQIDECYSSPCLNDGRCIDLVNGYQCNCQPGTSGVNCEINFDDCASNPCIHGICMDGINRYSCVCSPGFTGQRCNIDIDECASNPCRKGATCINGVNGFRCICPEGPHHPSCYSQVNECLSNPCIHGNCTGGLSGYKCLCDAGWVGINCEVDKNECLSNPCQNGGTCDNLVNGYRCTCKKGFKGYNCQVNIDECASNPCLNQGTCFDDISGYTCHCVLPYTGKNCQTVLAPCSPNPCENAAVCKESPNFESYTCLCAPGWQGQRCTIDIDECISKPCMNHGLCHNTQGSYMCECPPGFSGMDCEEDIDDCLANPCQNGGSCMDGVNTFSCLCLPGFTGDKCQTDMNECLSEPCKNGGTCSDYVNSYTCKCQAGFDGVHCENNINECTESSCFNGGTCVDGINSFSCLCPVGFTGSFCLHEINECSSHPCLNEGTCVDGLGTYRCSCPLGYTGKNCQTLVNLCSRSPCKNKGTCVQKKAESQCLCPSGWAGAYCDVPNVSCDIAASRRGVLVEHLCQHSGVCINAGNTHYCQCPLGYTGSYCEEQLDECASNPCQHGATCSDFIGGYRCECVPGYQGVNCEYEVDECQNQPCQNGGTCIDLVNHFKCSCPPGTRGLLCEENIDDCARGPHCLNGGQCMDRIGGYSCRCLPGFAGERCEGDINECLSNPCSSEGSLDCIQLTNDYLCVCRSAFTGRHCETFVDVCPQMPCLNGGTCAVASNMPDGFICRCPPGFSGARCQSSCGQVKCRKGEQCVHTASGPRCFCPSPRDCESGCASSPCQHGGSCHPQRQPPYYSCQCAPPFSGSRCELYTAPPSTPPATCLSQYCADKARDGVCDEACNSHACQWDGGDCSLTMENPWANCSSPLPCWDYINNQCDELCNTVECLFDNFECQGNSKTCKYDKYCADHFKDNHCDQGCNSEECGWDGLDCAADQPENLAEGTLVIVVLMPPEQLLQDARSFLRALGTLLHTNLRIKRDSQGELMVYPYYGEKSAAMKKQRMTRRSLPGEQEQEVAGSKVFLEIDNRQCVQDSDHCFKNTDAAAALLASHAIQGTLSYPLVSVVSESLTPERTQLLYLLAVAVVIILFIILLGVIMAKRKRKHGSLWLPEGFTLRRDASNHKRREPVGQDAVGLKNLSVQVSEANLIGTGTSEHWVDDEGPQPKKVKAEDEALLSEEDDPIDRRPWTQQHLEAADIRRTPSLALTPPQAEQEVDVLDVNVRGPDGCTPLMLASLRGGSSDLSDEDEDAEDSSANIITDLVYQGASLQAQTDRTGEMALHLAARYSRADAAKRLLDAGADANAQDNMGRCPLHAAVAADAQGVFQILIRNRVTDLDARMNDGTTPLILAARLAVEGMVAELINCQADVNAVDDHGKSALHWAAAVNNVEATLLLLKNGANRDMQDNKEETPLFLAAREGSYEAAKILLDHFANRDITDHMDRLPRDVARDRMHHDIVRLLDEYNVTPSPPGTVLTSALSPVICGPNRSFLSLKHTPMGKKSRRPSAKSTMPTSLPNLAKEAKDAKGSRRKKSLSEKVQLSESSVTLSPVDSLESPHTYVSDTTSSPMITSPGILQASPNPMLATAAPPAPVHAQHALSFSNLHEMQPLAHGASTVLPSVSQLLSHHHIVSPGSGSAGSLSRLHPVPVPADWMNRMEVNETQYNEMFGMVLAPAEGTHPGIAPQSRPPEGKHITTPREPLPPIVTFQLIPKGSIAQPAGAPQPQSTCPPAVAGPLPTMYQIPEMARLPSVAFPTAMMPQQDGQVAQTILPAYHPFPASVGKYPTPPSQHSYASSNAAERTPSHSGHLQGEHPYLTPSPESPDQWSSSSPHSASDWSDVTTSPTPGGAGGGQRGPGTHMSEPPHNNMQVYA

SMILES | composite z-score [1] | composite z-score [2] | composite z-score [3] | composite z-score [4] | composite z-score [5] | composite z-score [6] | composite z-score [7] | z-score [8] | composite z-score [9] | composite z-score [10]
COC(=O)[C@]1(Cc2ccccc2N=[N+]=[N-])N=C(c2ccc(OCCCO)cc2)O[C@@H]1c1ccccc1N=[N+]=[N-] | -0.13 | -0.126 | -0.0512 | -0.102 | 0.374 | 0.46 | 1.1 | 3.58 (inactive) | 0.197 | -0.0994
COc1ccc([Si](C)(C)[C@H]2[C@H](CCn3cc(CCO)nn3)O[C@@]3(C(=O)N(Cc4ccc(N5CCOC5=O)cc4)c4ccccc43)[C@@H]2C)cc1 | 0.102 | 1.38 | -0.0158 | 0.44 | 0.14 | 1.51 | 1.07 | -3.54 (inactive) | 0.147 | -0.236
O=C(O)[C@H]1C[C@H]2C(=O)NCC(=O)N2[C@H]1c1ccc(O)cc1 | 0.136 | 0.202 | -0.0996 | -0.224 | -0.424 | -0.235 | 1.4 | 3.81 (inactive) | 0.025 | -0.226
COC(=O)C1=CC(CCCO)=CC(C2CC2)N(Cc2sc3ccccc3c2Cl)C=C1C(=O)OC (stereo not given) | -0.0356 | 0.43 | 0.0216 | 0.889 | 1.44 | 1.98 | 1.08 | -1.73 (inactive) | 1.1 | -0.266
Cc1ccccc1C(O)C1C=CC2C(=O)N(C)C(=O)C2N1Nc1ccccc1 (stereo not given) | 0.413 | 0.526 | -0.0035 | 0.0865 | 1.22 | 2.05 | 1.14 | 0.772 (inactive) | 0.842 | -0.0994
COC(=O)[C@@]1(Cc2ccccc2)[C@H]2c3cc(C(=O)N4CCCC4)n(Cc4ccc(C)o4)c3C[C@H]2CN1C(=O)c1ccccc1 | 0.385 | 0.225 | -0.162 | 0.0426 | 1.54 | 1.37 | 0.476 | 0.0318 (inactive) | 0.935 | 0.259
COCCOC(=O)N1C(=O)[C@@]2(c3cc(C#CCCO)ccc31)[C@H](C(=O)NC[C@H](O)c1ccccc1)[C@H]1C(=O)O[C@H](c3ccccc3)[C@H](c3ccccc3)N1[C@@H]2c1ccc(O)cc1 | -0.221 | 0.464 | -0.0058 | 0.627 | 0.026 | 1.48 | 1.21 | -1.04 (inactive) | 0.0399 | -0.134
COCCOC(=O)N1C(=O)[C@@]2(c3cc(C#CCC(C(=O)OC)C(=O)OC)ccc31)[C@H](C(=O)N1CCN(c3ncccn3)CC1)[C@H]1C(=O)O[C@H](c3ccccc3)[C@H](c3ccccc3)N1[C@@H]2c1ccc(OCCO)cc1 | -0.462 | 0.185 | -0.0293 | 0.0875 | 0.213 | 0.386 | 1.06 | -0.644 (inactive) | 0.0723 | -0.0088
COc1ccc(C(O)C2C=CC3C(=O)NC(=O)C3N2Nc2ccccn2)cc1OCc1ccccc1 (stereo not given) | -0.202 | -0.0593 | -0.0226 | 0.177 | 1.27 | 1.71 | 0.666 | 0.387 (inactive) | 0.216 | 3.69
CC(=O)NCCCC[C@@H]1NC(=O)[C@@H]2C[C@H](C(=O)NCCCCN(C)C)[C@H](c3ccc(O)cc3)N2C1=O | 0.641 | -0.241 | -0.168 | -0.971 | -1.09 | -0.463 | 0.939 | -0.816 (inactive) | -0.0292 | 0.0373
O=C/C=C/c1ccc2c(c1)OCO2 | -0.23 | -0.508 | -0.115 | 0.182 | -0.24 | -0.31 | 0.0106 | -0.779 (inactive) | -0.158 | 0.0821
[N-]=[N+]=NCc1ccccc1C[C@]1(C(=O)O)N=C(c2ccc(OCCCO)cc2)O[C@H]1c1ccccc1 | 0.32 | 0.474 | -0.0184 | 0.39 | 0.0892 | 1.09 | 0.976 | -2.33 (inactive) | 0.219 | -0.261
COc1ccc(CCNC(=O)[C@@]2(Sc3ccc(C)cc3)CC(=O)N(Cc3ccccc3Cl)[C@@H]2c2ccc(CO)cc2I)cc1 | 0.91 | -0.548 | -0.105 | 0.0404 | -1.02 | 1.2 | 0.883 | -2.03 (inactive) | -0.299 | 0.0695
O=C1C[C@]2(c3ccc([N+](=O)[O-])cc3)C(=O)N(CC(F)(F)F)c3cc(CO)ccc3[C@H]2N1CC12CC3CC(CC(C3)C1)C2 | -0.127 | 0.0228 | -0.101 | 0.0063 | -0.284 | -0.0962 | 0.988 | -0.659 (inactive) | 0.0443 | -0.249
CC(C)CNC(=O)[C@@H]1c2ccccc2C(=O)N(Cc2cc(C(F)(F)F)cc(C(F)(F)F)c2)[C@H]1c1ccc(CO)cc1 | 0.491 | -0.249 | 0.071 | -0.365 | -0.744 | -0.27 | 0.401 | 0.53 (inactive) | 0.0438 | 0.224
Cc1ccc(S[C@]2(C(=O)NCC(C)C)CC(=O)N(Cc3ccccc3)[C@@H]2c2ccc(CO)cc2I)cc1 | -0.0472 | 0.0315 | 0.0664 | 0.161 | 0.533 | 0.892 | 1.27 | -2.06 (inactive) | -0.325 | -0.0427
C=CCC(OC(C)=O)[C@@H]1[C@@H](N(Cc2ccc(-c3ccccc3)cc2)C(=O)Cc2ccc(OC)cc2)c2cc(OCCCO)ccc2N1C(=O)c1ccc2ccccc2n1 (stereo not given in full) | 0.0604 | -0.11 | -0.0074 | -0.0502 | 0.0378 | -0.111 | -0.271 | -0.83 (inactive) | 0.411 | -0.0994
